The values below come from ChEMBL document CHEMBL2218924, “A broad activity screen in support of a chemogenomic map for kinase signalling research and drug discovery” (Biochem J, 2013).

As a reminder, the residual activity is the signal under treatment as a percentage of the control signal.

In this experiment the target is Death-associated protein kinase 1 (Homo sapiens) (UniProt P53355). Conditions: at 1 µM.
Chain of Death-associated protein kinase 1 (Homo sapiens) (P53355 whole entry, looked up): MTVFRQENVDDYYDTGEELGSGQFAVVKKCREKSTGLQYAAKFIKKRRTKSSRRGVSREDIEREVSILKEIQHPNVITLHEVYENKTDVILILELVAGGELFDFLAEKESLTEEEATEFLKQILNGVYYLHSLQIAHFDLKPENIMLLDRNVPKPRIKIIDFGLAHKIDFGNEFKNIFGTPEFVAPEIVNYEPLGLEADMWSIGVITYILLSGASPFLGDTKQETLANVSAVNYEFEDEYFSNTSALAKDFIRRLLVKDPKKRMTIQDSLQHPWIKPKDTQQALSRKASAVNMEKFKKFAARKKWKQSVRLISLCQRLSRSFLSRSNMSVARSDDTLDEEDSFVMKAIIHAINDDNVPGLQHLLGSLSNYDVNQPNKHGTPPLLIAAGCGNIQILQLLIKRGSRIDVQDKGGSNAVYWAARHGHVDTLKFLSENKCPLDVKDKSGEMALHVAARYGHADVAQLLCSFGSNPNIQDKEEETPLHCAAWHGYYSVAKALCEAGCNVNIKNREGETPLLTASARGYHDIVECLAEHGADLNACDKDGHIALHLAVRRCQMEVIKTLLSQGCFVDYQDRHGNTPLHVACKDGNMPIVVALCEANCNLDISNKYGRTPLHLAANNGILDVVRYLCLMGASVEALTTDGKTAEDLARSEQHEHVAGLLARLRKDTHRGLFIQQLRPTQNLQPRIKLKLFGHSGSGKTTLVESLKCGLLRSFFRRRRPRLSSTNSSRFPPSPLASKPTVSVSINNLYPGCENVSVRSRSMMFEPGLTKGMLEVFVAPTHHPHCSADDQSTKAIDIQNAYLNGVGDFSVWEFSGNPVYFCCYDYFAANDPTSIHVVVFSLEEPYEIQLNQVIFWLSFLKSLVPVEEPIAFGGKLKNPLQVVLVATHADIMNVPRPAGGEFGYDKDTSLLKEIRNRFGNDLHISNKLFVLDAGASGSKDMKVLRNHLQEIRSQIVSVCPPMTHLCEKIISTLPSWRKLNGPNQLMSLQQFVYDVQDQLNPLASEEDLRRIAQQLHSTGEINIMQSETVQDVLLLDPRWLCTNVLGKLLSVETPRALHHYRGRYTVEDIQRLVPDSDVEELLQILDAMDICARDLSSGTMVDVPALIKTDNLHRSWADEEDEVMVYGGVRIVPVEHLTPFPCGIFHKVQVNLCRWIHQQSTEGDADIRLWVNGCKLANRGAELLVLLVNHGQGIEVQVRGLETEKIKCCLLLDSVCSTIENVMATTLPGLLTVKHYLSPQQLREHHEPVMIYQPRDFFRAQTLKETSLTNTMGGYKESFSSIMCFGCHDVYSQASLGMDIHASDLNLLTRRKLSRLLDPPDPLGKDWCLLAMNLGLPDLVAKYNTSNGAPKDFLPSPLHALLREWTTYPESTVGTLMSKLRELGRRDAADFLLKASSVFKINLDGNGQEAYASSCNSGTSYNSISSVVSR

For `O=C1NC(=O)/C(=C/c2ccc3c(c2)OC(F)(F)O3)S1`, the residual activity amounted to 98%.

On to `CO[C@@H]1[C@H](N(C)C(=O)c2ccccc2)C[C@H]2O[C@]1(C)n1c3ccccc3c3c4c(c5c6ccccc6n2c5c31)C(=O)NC4`, for which the residual activity is 63%.

Consider `O=C(Nc1cccc(Nc2nccc(Nc3cccc(C(F)(F)F)c3)n2)c1)C1CC1`, for which the residual activity stood at 98%.

In the case of `Nc1n[nH]c2nnc(-c3c(-c4ccccc4)nn4ccccc34)cc12`, the residual activity came out at 83%.

With `CC(=O)c1ccc(N2CCOCC2)cc1O`, the residual activity worked out at 111%.

Turning to `CC#CC(=O)Nc1cc2c(Nc3ccc(F)c(Cl)c3)ncnc2cn1`, the residual activity was 88%.

Take `CC[n+]1c(/C=C/N(C)c2ccccc2)n(-c2ccccc2)c2ccc(-c3nc4ccccc4s3)cc21`: the residual activity worked out at 79%.

On to `COc1cc2ncnc(Nc3ccc(Oc4ccccc4)cc3)c2cc1OC`, for which the residual activity stood at 100%.

With `N#Cc1c(NC(=O)c2cccc3ccccc23)sc2c1CCCC2`, the residual activity was 93%.

As for `CC(=O)O/N=C1\C(=C2\C(=O)Nc3cc(Br)ccc32)Nc2ccccc21`, the residual activity stood at 98%.

Consider `N#Cc1cnc2cnc(NCc3cccnc3)cc2c1Nc1ccc(F)c(Cl)c1`, for which the residual activity was determined as 69%.

Regarding `NC(=O)c1ccc(-c2nc(-c3ccc4c(c3)OCCO4)c(-c3ccccn3)[nH]2)cc1`, the residual activity amounted to 86%.

For `COc1ccc(-c2cnc3c(-c4ccsc4)cnn3c2)cc1`, the residual activity turned out to be 97%.

As to `Cc1nc(-c2ccccc2)c(-c2ccncc2)o1`, the residual activity turned out to be 81%.

As to `Cc1cncc2cccc(S(=O)(=O)N3CCCN(C(=O)CN)C[C@H]3C)c12`, the residual activity is 88%.

In the case of `CCN1/C(=C/C(C)=O)Sc2ccc(OC)cc21`, the residual activity is 81%.

Regarding `COc1cccc(-c2cc(=O)c3ccccc3o2)c1N`, the residual activity was determined as 81%.
